Screening data as filed in PubChem BioAssay.
This is a sample that favours compounds with a hit; in the whole collection about 19% have one here.
TGFb inhibitor = TGF-b pathway inhibition; Potency, µM (doses to about 46.1 µM), hits mostly inhibitors; 410,000 tested, 1.2% active; HepG2 CAGA-GFP TGF-b/SMAD3 reporter, GFP fluorescence, 18 h; TGF-beta stimulated, 500 pg/mL final; also: nearly all actives have a fitted effect of over 65% in size
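HEPG2 CAGA-GFP reporter cells (1000/well, DMEM with 1% FBS) received compounds, then recombinant TGF-beta at 500 pg/mL final for 18 hours at 37 degrees C. Per-cell GFP summed per well was normalised to unstimulated and stimulated DMSO controls before curve fitting.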
TDP1 inh = blocks human tyrosyl-DNA phosphodiesterase 1; 350,000 tested, 0.28% active; recombinant TDP1, AlphaScreen DNA substrate cleavage; Q9NUW8; Potency, µM (series often up to 130 µM), hits mostly inhibitors; also: nearly all actives have a fitted effect of over 40% in size
Target sequence (Q9NUW8 whole entry, looked up): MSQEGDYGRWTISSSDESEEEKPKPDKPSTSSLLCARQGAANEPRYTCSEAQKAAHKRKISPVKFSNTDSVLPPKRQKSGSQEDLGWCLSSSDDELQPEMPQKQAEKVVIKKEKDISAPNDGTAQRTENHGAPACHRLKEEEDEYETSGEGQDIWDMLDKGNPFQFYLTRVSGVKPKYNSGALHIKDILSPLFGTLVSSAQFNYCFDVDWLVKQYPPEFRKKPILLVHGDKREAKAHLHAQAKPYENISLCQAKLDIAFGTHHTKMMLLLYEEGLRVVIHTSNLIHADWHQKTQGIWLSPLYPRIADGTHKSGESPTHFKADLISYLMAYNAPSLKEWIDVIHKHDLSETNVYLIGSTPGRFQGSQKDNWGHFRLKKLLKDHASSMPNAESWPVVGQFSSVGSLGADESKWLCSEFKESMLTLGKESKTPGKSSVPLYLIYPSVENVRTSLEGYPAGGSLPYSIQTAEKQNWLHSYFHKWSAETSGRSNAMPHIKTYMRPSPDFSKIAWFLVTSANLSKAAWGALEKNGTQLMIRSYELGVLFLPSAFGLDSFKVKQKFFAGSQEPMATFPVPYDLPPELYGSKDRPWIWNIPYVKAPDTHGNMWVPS
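Compounds were preincubated with Tdp1 (1 nM final) for 15 min at room temperature before substrate (15 nM final) started a 5 min reaction; beads (10 ug/ml final) were then added for 10 min before AlphaScreen detection.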
HepG2 viability = kills HepG2 cells in TGF-b inhibitor counter-screen | 410,000 tested, 0.76% active | HepG2 CAGA-GFP viability, ATP luminescence, 18 h | Potency, µM (titrated, usually from 46.1 µM), hits mostly cytotoxic | AID 588856
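CellTiter-Glo luminescence gave cytotoxicity after 18 hours at 37 degrees C. The cells were HepG2 CAGA-GFP in 1% FBS DMEM, stimulated with 500 pg/mL TGF-beta after compound addition. %Activity was normalised to no-cell wells (complete cell-killing) and DMSO (no toxicity), and curves were fitted and classified.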
IL1B secr inh = blocks inflammasome-driven IL-1 beta release; THP-1 LPS/ATP IL-1B secretion, AlphaLISA, 16 h; active compounds read low; activity change, % at 57.5 µM; 360,000 tested, 4.7% active; AID 743279; in the data active = activity change below about -50%; inconclusive = mostly about -30% to -49%
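Secreted IL-1B measured by AlphaLISA bead assay after 16 h compound exposure of THP-1 cells; compounds (final up to 57.5 uM) added 1 h before LPS (250 ng/mL) and ATP (1.25 mM) stimulation; lower signal means less secretion.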
TDP1 cell CPT = DT40-hTDP1 cell growth loss with CPT. chicken DT40 Tdp1-/-;hTDP1 cells + 20 nM CPT, ATP luminescence, 48 h. Potency, µM (series often up to 46.2 µM), most hits filed as inhibitors. 420,000 tested, 12% active. AID 686979; also: nearly all actives have a fitted effect of over 55% in size
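Cell growth measured by CellTiter-Glo luminescence after a minimum 48 h, 37 C compound exposure with 20 nM CPT in Tdp1-knockout DT40 cells stably expressing hTDP1, seeded 400/well; qHTS titration format.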
DT40 TDP1 no CPT = qHTS for Inhibitors of human tyrosyl-DNA phosphodiesterase 1 (TDP1): qHTS in cells in absence of CPT | DT40 Tdp1-/- hTDP1 cells, no CPT, ATP luminescence, 48 h | Potency, µM (series often up to 46.2 µM), actives largely listed as inhibitors | 420,000 tested, 15% active; also: nearly all actives have a fitted effect of over 55% in size
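Stably hTDP1-transfected Tdp1-null chicken DT40 cells were treated with library compounds minus camptothecin and grown for at least 48 hr at 37 °C, after which cellular ATP was quantified by luminescence.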
A number is an active result; – = inactive; ? = inconclusive; · = not tested or not shown; ! = not confirmed by another sample; [ ] = another dose, or the depositor's remark. Unless noted, calls follow the shape of the dose curve; as a rule, active = well fitted curve in the direction sought with a large enough effect; inconclusive = small, poorly fitted or top-dose-only effect, or another doubt; inactive = no such curve, though single readings can be large; an effect the other way counts as inactive or inconclusive.

SMILES | TGFb inhibitor | TDP1 inh | HepG2 viability | IL1B secr inh | TDP1 cell CPT | DT40 TDP1 no CPT
CCOc1ccc(CCNC(=O)Cn2ccc3cc(S(=O)(=O)N4CCCCC4)ccc32)cc1 | ? | – | – | · | ? | ?
COc1ccccc1N1CCN(CCCn2c(=S)[nH]c3ccccc3c2=O)CC1 | – | · | – | – | 13µM | 9.2µM
COc1ccc(C=O)cc1Cn1c(C)cc(C)c(C#N)c1=O | – | – | – | – | 16.4µM | 16.4µM
N#Cc1ccc(-c2csc(NNC(=O)c3ccccc3)n2)cc1 | – | – | – | – | ? | ?
CCOc1ccc(CCN2C(=S)N([C@@H](CC(C)C)CN3CCC[C@@H]3CN3C(=S)NC[C@@H]3CC(C)C)C[C@@H]2CC(C)C)cc1 | – | · | – | – | ? | ?
CCCN1CCC(=O)N([C@H](CSc2ccc(OC)cc2)c2ccccc2)CC1 | – | – | – | – | ? | 16µM
CC(=O)N1CCC2(CC1)CCN(C(=O)Nc1cccc(F)c1)CC2 | · | · | · | · | – | –
COc1ccccc1N1CCN(C(=O)c2sc3nc4n(c(=O)c3c2C)CCC4)CC1 | – | – | – | – | – | –
COc1ccccc1CNC(=O)CCC1N=C2c3ccccc3N=C(SCC(=O)Nc3ccc(N(C)C)cc3)N2C1=O (centres undefined) | – | – | – | · | ? | 21µM
CCn1c(=NC(=O)CSC(C)=O)sc2ccccc21 | – | – | – | – | 21µM | ?
Cc1cccnc1C(NC(=O)C1CCN(CCCc2ccccc2)CC1)c1ccc(Cl)cc1 (centres undefined) | ? | · | 11µM | -57 | ? | 29µM
COc1ccc(CNC(=O)c2cc(=O)c3cc(C)c(C)cc3o2)cc1 | – | · | – | – | – | –
COc1ccc(S(=O)(=O)Nc2ccc3c(c2)C(=O)N([C@H](C)CO)C[C@H](C)[C@@H](CN(C)S(=O)(=O)c2ccccc2)O3)cc1 | – | – | – | – | 20.6µM | ?
CCCCc1nc2sc3c(SCC(=O)NCc4ccco4)ncnc3c2c2c1CCC2 | – | – | – | – | 12.6µM | 11.2µM
Cc1nn(C)c2c1c(-c1ccccc1)cc(=O)n2Cc1c(F)cccc1Cl | – | – | – | · | ? | ?
O=S(=O)(c1ccccc1)N1CCC2(CC1)CN(c1ncccn1)C2 | · | · | · | · | – | –
COc1ccccc1NC(=O)c1sc2nc(C)c(C(=O)Nc3ccc(C)cc3C)c(-c3ccccc3Cl)c2c1N | – | – | – | · | – | –
Cc1cc(O)ccc1N/C=C(\C#N)c1nc2ccccc2o1 | – | – | – | – | ? | 12µM
CCOc1ccc(S(=O)(=O)NCc2cccnc2)cc1C | – | – | – | – | – | –
COc1ccc(CNC(=O)CN2C(=O)COc3ccc(S(=O)(=O)NC4CCCC4)cc32)cc1 | – | – | – | – | – | –
Cc1c(-c2ccc(Cl)cc2)c(=O)oc2c(CN3CCN(C)CC3)c(O)ccc12 | – | – | – | · | ? | 23µM
O=S(=O)(c1ccc(OCC(O)CNC23CC4CC(CC(C4)C2)C3)c(Cl)c1)N1CCOCC1 (centres undefined) | ? | – | 13µM | -78 | ? | 16µM
CCc1sc(N(C(=O)Cc2ccccc2)c2ccccc2)nc1-c1ccccc1 | – | – | – | – | ? | ?
O=C(Nc1cccnc1)c1cc(-c2ccco2)on1 | – | – | – | – | 9.2µM | ?
COc1cccc(/C=C2\SC(=S)N(CCCC(=O)N3CCCCC3)C2=O)c1 | – | – | – | – | ? | ?
SMILES | TGFb inhibitor | TDP1 inh | HepG2 viability | IL1B secr inh | TDP1 cell CPT | DT40 TDP1 no CPT
COCCn1c(=NC(=O)CSCC(=O)NC2CCCCC2)sc2cc(OC)ccc21 | – | – | – | – | 23µM | 21µM
O=[N+]([O-])c1ccc(NN=Cc2cccc3ccccc23)cc1 | – | · | – | – | ? | ?
Nc1ccc2c(c1)C(=NO)c1ccccc1-2 | – | · | – | – | 18.4µM | 8.2µM
COc1cccc(C(=O)Nc2ccc3nc(N4CCN(c5ncccn5)CC4)cc(C)c3c2)c1OC | · | – | · | · | · | ·
Cc1ccc(S(=O)(=O)N(C)C)cc1NC(=O)COc1ccccc1C(=O)Nc1ccccc1 | – | · | – | – | 13µM | 9.2µM
O=C(COc1coc(CN2CCN(c3ccc(F)cc3)CC2)cc1=O)NCC1CCCO1 (centres undefined) | – | – | – | – | – | –
Clc1cccc(Cl)c1C1Nc2cccc3cccc(c23)N1 | ? | – | – | – | ? | ?
Cc1cccc(NC(=S)N/N=C(\c2ccccc2)C(C)C)c1 | – | – | – | – | ? | 5.8µM
CSc1nc2c([nH]1)c(=S)n(C)c(=O)n2C | 13µM | · | – | – | 5.8µM | 5.2µM
CC(C)CCOC(=O)/C=C/c1ccccc1 | · | – | · | · | · | ·
Cc1ccc(Nc2nnc(-c3ccc(C)c(S(N)(=O)=O)c3)c3ccccc23)cc1 | 10µM | – | – | · | · | ·
CCCn1c(SCC(=O)N2c3ccccc3CC2C)nnc1-c1ccco1 (centres undefined) | – | – | – | – | 20.6µM | ?
Cc1ccc(CNC(=O)CCc2c(C)nc3nc(C)nn3c2C)cc1 | – | – | – | · | – | –
CCOc1ccc(NC(=S)N(CCN2CCOCC2)Cc2ccc3c(c2)CCCN3CC)cc1 | ? | – | – | – | ? | ?
CCc1ccc(NC(=O)N(Cc2cn(CC)c3ccccc23)C2CCCCC2)cc1 | ? | – | – | · | 7.3µM | 12µM
O=c1oc(/C=C/c2ccc([N+](=O)[O-])s2)nc2ccccc12 | – | – | – | -62 | ? | ?
CSCCC(NC(=O)c1ccco1)C(=O)OCC(=O)N1c2ccccc2NC(=O)C1(C)C (centres undefined) | – | – | – | – | – | –
CN(Cc1ccccc1F)C(=O)c1ccc(NC(=O)CC2SC(N3CCCCC3)=NC2=O)cc1 (centres undefined) | – | · | – | – | ? | –
CCC(=O)Oc1c(Sc2ccc(Cl)cc2)c(C)nn1-c1ccccc1 | ? | – | – | · | ? | 0.52µM
COc1cccc(NS(=O)(=O)c2ccc3[nH]cc(C(=O)N(C)Cc4ccco4)c(=O)c3c2)c1 | – | – | – | – | 23µM! | 23µM!
COc1ccc(NC(=O)Cn2c(=O)n(Cc3nc(-c4ccccc4)no3)c(=O)c3ccccc32)cc1Cl | ? | – | – | · | – | ?
